This passage reports PBM binding z-score results from the supplement of paper PMC6555819.

In this assay the test system is RARg homodimer (NR concentration 270 nM). In words: PBM binding z-score (relative to random genomic background probes); higher = stronger binding; sequences stand for … in GC…GCGATTGACAGCGTAGAATGAAGG
The method, boiled down:
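Scanned fluorescence from custom Agilent 4×180K protein-binding microarrays was regression-normalized. Binding z-scores use random background probes as reference. Ligand-free nuclear receptor dimers were incubated on the arrays for 1 h and detected with antibodies against each partner (one per run).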
With GCTCGGAGGACAAGGTCAGTGCTTTGTCCGTAGA, the PBM binding z-score came out at 3.65.

Consider CCGTGTAGGTTATGGGGCATTCAGGCAACGGTGA, for which the PBM binding z-score was found to be 0.846.

Regarding ATCTCTAGGTAAACGTTCAGTGAATCCCGAGGAT, the PBM binding z-score is 0.369.

For GGAACGAGGGCATAGTTGATAGCATCTGTCGACG, the PBM binding z-score came out at 1.22.

CCTACTGGTCCATTCAGAGGTCATTGATCATATG: the PBM binding z-score came to 2.62.

TCTGGTTGGTCACGGAGGTCACACACGACGGGTA registered a PBM binding z-score of 5.28.

Consider CGCACTAGGTCAGAACAGGACAGTGAAGGATGAT, for which the PBM binding z-score was determined as 3.31.

TCTTGTAGATCAGTAGAGGTTAAGAAAGTGCGCT: the PBM binding z-score was determined as 0.344.

Regarding CAGCCTAGGTCAGGGCTAGTATAGGAGGAACGTT, the PBM binding z-score is 3.76.

With CAAACTAGGTCACAGAGCTCAAAGTCCGTGCGTA, the PBM binding z-score turned out to be 4.81.

The sequence CGAACTAGGTCATCCAGGACAGTTAATACATTGA gave a PBM binding z-score of 4.66.

CTCGAAAGGTCGGTTTAGGTGAGTATACGGATAA yielded a PBM binding z-score of 2.31.

Sequence CGTCCAAGGTCAATGCTAGGTCATTGAAAGCATT registered a PBM binding z-score of 7.

With CCGACTGGGGCAGAAAGGTTCCCATACCATCCGG, the PBM binding z-score worked out at 0.0675.

CCTACTGGGCCAAAAGGGTCATTGATGCCGATAA yielded a PBM binding z-score of 2.71.

TCGAGTAGGTTAGGGGCACTCAGAATGGCGTCGA gave a PBM binding z-score of 0.17.

TCTGCTAGGCCAGTTGGTCAGCTAACGAGCTGCC gave a PBM binding z-score of -0.212.

Sequence ATCTCTAGGTTAGACTCAGTTCAGTGAAGAACGC yielded a PBM binding z-score of 1.14.

GCTTGTAGATCAAGGTTAAGAATGACTAAGCTAA had a PBM binding z-score of 0.413.

As for CGTCATAGTTCAACTAAGGTAACGTAAAGCACGC, the PBM binding z-score was 3.83.

AGCCAAAGTTCATCTAGGTAACGTAAGATATGCT gave a PBM binding z-score of 5.88.

On to TCTTGTAGAACAACAGGAGGTTAAGAAAGATCGA, for which the PBM binding z-score amounted to 0.286.

With TCTTGTAGATCAGCAGGGTAAGAAAGCTGGCCAA, the PBM binding z-score was -0.5.

ACAGACAGGTGAGTGCAGGTAACTCAGCTGGACG showed a PBM binding z-score of 0.426.

For the sequence GCTAGCAGGCCATTTGGGTCCCTCAATGACGGGC, the PBM binding z-score is -0.379.

On to TCGAGTAGGTTACCAATGGGGCATCCAGCTTTCT, for which the PBM binding z-score came to 0.452.

TCATATAGGTAAAGGTGAAATTCGAACGATATGA: the PBM binding z-score was 1.28.

As to GCATATAGGTAATACAAGGTGAAAGTACGATTGT, the PBM binding z-score is 0.793.

TCTTGTAGATCAGCAGGTCAAGAAAGCTGGCCAA returned a PBM binding z-score of 1.55.

Sequence CCTTACGGGTCACTGACAGGTTATAGCATTTGGA registered a PBM binding z-score of 4.95.

ATCTCTAGGTAACAAGTTCAATGAAAGAGAGGAC: the PBM binding z-score was 1.8.

Sequence CGTCCAAGGTCAGCAGGTCAATGAAAGCGACGTG registered a PBM binding z-score of 6.73.

CCTTACGGGTCAAGGTTATGGCACGGGTGGTACG returned a PBM binding z-score of 4.67.

ACGATTAGTTGAGACGAGGGCAACCGATAGGTTG: the PBM binding z-score came to 0.643.

In turn, CCGACTGTGGCAGAAAGGTTACCATACCATCCGG registered a PBM binding z-score of 0.761.

TCTATTAGTTGATGAGGGCAACCGAAACAGCGGA displayed a PBM binding z-score of 0.907.

Turning to CCTACTGGGCCAAGGTCATTAATCAGTCAAAGCA, the PBM binding z-score came out at 2.99.

CGAACTAGGTCATTGACAGGACAGTGATTAGTAA showed a PBM binding z-score of 4.52.

In turn, TCAGACAGGTGAAGGTAGCTCAGGTACGCAGTCG yielded a PBM binding z-score of 0.456.

With AGTCAAAGTTCAGGACGAGGTGACGTAAAGCACG, the PBM binding z-score is 5.15.
